# Marburg entry inh = Marburg virus entry inhibition | Marburg virus pseudotyped entry inhibition, cell reporter | 1.8% of 300,000 active | AID 540276 | Potency, µM (highest dose often 37.8 µM), hits mostly inhibitors; calls by dose curve; tested in HEK293 cells
# AMA1-RON2 inh = inhibitors of Plasmodium falciparum AMA1-RON2 interaction | 0.2% of 360,000 active | Potency, µM (top dose mostly 58.2 µM), usual class: inhibitors | AlphaScreen AMA1-biotinylated RON2 peptide binding; also: nearly all actives have a fitted effect of over 45% in size
#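 AMA1 (3D7) with his tag at 25 nM final met compounds first, then biotinylated RON2 peptide at 25 nM; detection used donor plus acceptor beads, 10 µg/mL apiece, read by AlphaScreen after 30 min at room temperature.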
# AmpC inh no detg = inhibitors of E. coli AmpC beta-lactamase without detergent. P00811. 0.52% of 330,000 active. Potency, µM (top dose mostly 57.1 µM), most hits filed as inhibitors. AmpC nitrocefin hydrolysis, absorbance 480 nm, 0.0001% Triton. AID 485341; also: nearly all actives have a fitted effect of over 20% in size
# Target sequence (P00811 whole entry, looked up): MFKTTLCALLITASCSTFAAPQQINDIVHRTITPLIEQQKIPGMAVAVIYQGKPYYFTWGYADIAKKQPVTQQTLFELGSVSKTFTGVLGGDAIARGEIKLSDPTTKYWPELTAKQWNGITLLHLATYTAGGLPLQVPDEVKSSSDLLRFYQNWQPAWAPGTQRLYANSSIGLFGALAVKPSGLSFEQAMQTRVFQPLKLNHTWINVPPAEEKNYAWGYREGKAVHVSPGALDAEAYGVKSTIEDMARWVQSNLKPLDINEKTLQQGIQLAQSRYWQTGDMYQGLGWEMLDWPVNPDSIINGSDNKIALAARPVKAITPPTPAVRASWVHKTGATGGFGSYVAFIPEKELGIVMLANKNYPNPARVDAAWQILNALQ
#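 AmpC (5.3 nM in the dispensed reagent) in 20 mM phosphate pH 7.0 with 0.01% (detergent screen) or 0.0001% Triton X-100 was preincubated with compounds for 15 min at room temperature. Nitrocefin was then added from an 800 uM solution, and hydrolysis was followed at 480 nm.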
# AmpC inh detg = blocks E. coli AmpC beta-lactamase in detergent assay | P00811 | AmpC hydrolysis of nitrocefin, absorbance 480 nm, 0.01% Triton | Potency, µM (top dose mostly 114 µM), actives largely listed as inhibitors | 0.041% of 370,000 active; also: nearly all actives have a fitted effect of over 25% in size
#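 AmpC (5.3 nM in the dispensed reagent) in 20 mM phosphate pH 7.0 with 0.01% (detergent screen) or 0.0001% Triton X-100 was preincubated with compounds for 15 min at room temperature. Nitrocefin was then added from an 800 uM solution, and hydrolysis was followed at 480 nm.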
# Lassa entry inh = blocks Lassa virus binding to or entry into cells. AID 540256. 1.2% of 300,000 active. Lassa virus pseudotype entry inhibition, cell reporter. Potency, µM (doses to about 37.9 µM), actives largely listed as inhibitors; calls by dose curve; tested in HEK293 cells; also: nearly all actives have a fitted effect of over 50% in size
# HeLa G2M arrest = HeLa G2/M cell cycle arrest induction. shares compounds with Marburg entry inh. HeLa cell cycle G2/M arrest, Hoechst DNA content imaging. Potency, µM, usual class: inhibitors. 60% of 25 active
# WI-38 tox = WI-38 cytotoxicity of perinucleolar compartment inhibitors. WI-38 normal lung fibroblasts, ATPLite luminescence ATP viability, 24 h. shares compounds with Marburg entry inh. Potency, µM (titrated, usually from 46.1 µM), usual class: inhibitors. 120 tested, under 10 active
# PNC inh conf = confirmation of perinucleolar compartment assembly inhibitors. shares compounds with Marburg entry inh. PC3M PTB-GFP, PNC prevalence imaging, 16 h. Potency, µM (doses to about 46.1 µM), actives largely listed as inhibitors. 50% of 120 active
# PC3M casp3-7 = counter-screen for PNC inhibitors: PC3M caspase 3/7 activation | 120 tested, under 10 active | shares compounds with Marburg entry inh | activity change, positive = activation, % at 46.1 µM | PC3M-GFP caspase 3/7 activation, luminescence, 24 h
# Numbers stand for hits; 0 = inactive; ? = inconclusive; - = not tested or not shown; [ ] = another dose, or the depositor's remark. The list is not random: actives were taken first. Their share in the collection is about 2.3%. Unless noted, calls follow the shape of the dose curve; as a rule, active = well fitted curve in the direction sought with a large enough effect; inconclusive = small, poorly fitted or top-dose-only effect, or another doubt; inactive = no such curve, though single readings can be large; an effect the other way counts as inactive or inconclusive.
SMILES,Marburg entry inh,AMA1-RON2 inh,AmpC inh no detg,AmpC inh detg,Lassa entry inh,WI-38 tox,PNC inh conf,PC3M casp3-7,others
COc1ccc(CN2CCC(C(=O)NCCc3ccc(OC)c(OC)c3)CC2)c(OC)c1,?,0,0,0,0,0,?,0,
C[C@]12CC[C@@H]3c4ccc(O)cc4CC[C@H]3[C@@H]1CC[C@@H]2O,?,0,0,0,?,-,-,-,HeLa G2M arrest=10
CC(C)CC(=O)Nc1c(C(=O)N2CCN(c3ccccc3F)CC2)oc2ccccc12,?,-,-,0,?,-,-,-,
CNS(=O)(=O)c1cccc(C(=O)OCC(=O)c2cc(C)n(-c3ccc4c(c3)OCO4)c2C)c1,0,0,0,0,0,-,-,-,
C[C@]12CC[C@@H]3c4cc(O)c(O)cc4CC[C@H]3[C@@H]1CC[C@@H]2O,-,?,0,0,-,-,-,-,
COc1cc2c(cc1O)CCC1C2CC[C@]2(C)[C@@H](O)CC[C@@H]12 (stereo not given in full),?,-,-,-,-,-,-,-,HeLa G2M arrest=1.1
COC(=O)N/N=C/c1cn(CCOc2ccccc2OC)c2ccccc12,-,0,0,0,-,-,-,-,
CCC(CO)NC(=O)C(=O)Nc1c2c(nn1-c1ccc(F)cc1)CSC2 (stereo not given),-,-,-,0,0,-,-,-,
CNC(=S)N/N=C/c1cn(CCOc2ccccc2OC)c2ccccc12,?,0[2.32 µM],0,?,0,0,?,0,
COc1ccc(CCNC(=O)C2CC2)cc1OC,0,0,0,0,0,-,-,-,
Cc1cc(C(=O)COc2ccccc2Cl)c(C)n1-c1ccc2c(c1)OCO2,16µM,0,0,0,4.1µM,0,7.9µM,0,
CCN(CC)S(=O)(=O)c1ccc(C2=NOC3(C2)N(C)c2ccccc2C3(C)C)cc1 (stereo not given),1.8µM,0,0,0,0.73µM,0,5µM,0,
CCN(CC)S(=O)(=O)c1ccc(-c2nnco2)cc1,0,0,0,?,0,-,-,-,

# Screening data (PubChem BioAssay)
